Screens as filed in PubChem.
Only a selection was taken, and hits are over-represented in it overall.
RmlC RmlD mix – mixture blocks RmlC and RmlD coupled enzyme activity | RmlC/RmlD coupled enzyme inhibition, 384-well mixture HTS | inhibition, % at 5.5 µM | 0.39% of 110,000 active | AID 1532; in the data active = inhibition above about 30%, passing the limit was not always enough; inconclusive = no clear call, values can overlap the other calls
RT RNaseH block – inhibitors of HIV-1 reverse transcriptase RNase H | 1.9% of 65,000 active | RT-RNase H RNA/DNA duplex cleavage, fluorescence | inhibition, % at 10 µM; in the data active = inhibition above about 50%
RmlCD fluor art – shows fluorescent artifact in RmlC/RmlD assay, dose-response counter-screen. shares compounds with RmlC RmlD mix. AID 1696. calls only. 96% of 360 active. RmlC/RmlD assay fluorescence artifact counter-screen; call rule not given here;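 note: compound alone with no enzyme and no substrates present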
An asterisk follows results filed as active; ? = inconclusive; nt = no result shown; + = active, no number.

SMILES | RmlC RmlD mix | RT RNaseH block | RmlCD fluor art
COC(=O)CSc1ccccc1C(=O)OC | 22.1 | -15.3 | nt
COc1ccc2cc3cc(C(=O)NCCN4CCc5ccccc5C4)oc3nc2c1 | 31.1 | -17.1 | nt
O=C(NCc1ccccc1)c1cnc2n(c1=O)CCS2 | 4.2 | 0.4 | nt
CCCCNC(=O)Nc1ccc(C(O)(C(=O)OC)C(F)(F)F)cc1 (stereo unspecified) | 7.6 | 2.1 | nt
c1ccc(Cn2ccnc2SCc2nnc(-c3ccccc3)o2)cc1 | -0.8 | -29.0 | nt
CCc1ccc(-c2cc(C(F)(F)F)n3nc(C(=O)Nc4cnn(Cc5ccccc5C)c4)cc3n2)s1 | + | nt | +
COC(=O)CNC(=O)c1ccccc1C | -15.3 | nt | nt
Cc1cnc(C(=O)Nc2ccc3c(c2)CCC3)cn1 | 8.7 | 0.4 | nt
CCCCCn1c(=NC(C)=O)c(C#N)cc2c(=O)n3ccccc3nc21 | nt | -12.7 | nt
CCSc1nc2sc3c(c2c2nnc(SCC(=O)NCc4ccco4)n12)CCCC3 | nt | -0.9 | nt
O=S(=O)(c1ccc(N2CCC(c3ccc(Cl)cc3)=N2)cc1)N(CCO)CCO | 39.5* | nt | +
CC1(C)C2CCC1(C)C(OC(=O)CC(=O)O)C2 (stereo unspecified) | 7.8 | -6.7 | nt
CN(C)CCCNS(=O)(=O)c1cc(Cl)ccc1Cl | 1.8 | 6.1 | nt
c1ccc(CCn2nnnc2C(c2cccs2)N2CCOCC2)cc1 (stereo unspecified) | 5.0 | -6.2 | nt
CCOC(=O)c1ccccc1NC(=O)Cn1cnc2c(cnn2-c2ccccc2)c1=O | -19.4 | -14.4 | nt
CC(C)OCCCn1c(=NC(=O)c2ccncc2)c(C#N)cc2c(=O)n3ccccc3nc21 | 115.0* | -2.4 | +
N#Cc1nc(-c2ccc(OCc3ccccc3)cc2)oc1NCc1cccnc1 | 8.7 | -12.7 | nt
Cc1ccc(C2=[N+]([O-])C(C)(C)CC2)cc1 | -10.2 | nt | nt
COc1cc2c(cc1OC)-c1cc(OCCN3CCOCC3)nc(=O)n1CC2 | 61.1* | 0.2 | +
CC(C)CN(Cc1c(O)ccc2c3c(c(=O)oc12)CCC3)CC(C)C | 95.0* | nt | +
CCOC(=O)c1cc2ccc(OC(=O)c3ccco3)cc2oc1=O | + | 9.8 | +
c1ccc2nc3c(nc2c1)c1ccccc1n3CCN1CCOCC1 | -1.1 | -29.5 | nt
O=C(Nc1ccccc1)C(Cc1cccs1)c1nn[nH]n1 (stereo unspecified) | -0.8 | nt | nt
Cc1cc(=O)oc2c(CN3CCCCC3)c(O)c(Cl)cc12 | 94.0* | -1.9 | +
OCc1nc2ccccc2n1CC(O)Cn1ccc2ccccc21 (stereo unspecified) | 9.7 | -8.9 | nt
SMILES | RmlC RmlD mix | RT RNaseH block | RmlCD fluor art
Cc1csc(NC(=O)c2cc3c(s2)-c2ccccc2OC3)n1 | -9.1 | 39.9 | nt
COc1ccc(-c2nc(C#N)c(N3CCC(C(N)=O)CC3)o2)cc1 | 50.4* | nt | +
CCCNC(=O)c1onc(CSc2cccc(OC)c2)c1C(=O)NCCC | 0.3 | nt | nt
CC(C)(C)C1=Nn2c(nnc2-c2ccccc2F)SC1 | 4.6 | -15.7 | nt
N#Cc1c(-c2ccncc2)c2c([nH]c1=S)CCCC2 | 8.2 | nt | nt
CCCCOc1ccc(-c2nnn(CC(=O)NCc3ccco3)n2)cc1 | 0.1 | 3.5 | nt
CCOC(=O)c1cc2c(=O)n3ccccc3nc2n(Cc2ccccc2Cl)c1=N | nt | -6.1 | nt
Cc1ccc(-c2nc3cccnc3o2)cc1NC(=O)COc1ccc(C(C)(C)C)cc1 | 2.7 | nt | nt
COc1ccc(C2CC(C(F)(F)F)n3nc(C(=O)N(C)Cc4cn(C)nc4C)c(Cl)c3N2)cc1 (stereo unspecified) | -9.8 | -6.5 | nt
COc1cc(C2/C(=C(\O)c3ccc4c(c3)CC(C)O4)C(=O)C(=O)N2CCCn2ccnc2)ccc1O (stereo unspecified) | -2.0 | -0.8 | nt
O=C(Nc1nc(-c2cc3ccccc3oc2=O)cs1)c1ccco1 | -49.4 | -1.4 | nt
CN1CCN(Cc2c(O)ccc3c(-c4ccccc4)cc(=O)oc23)CC1 | -6.0 | 4.0 | nt
CN(C)CCCNS(=O)(=O)c1ccc(N2CCC(c3ccc(Cl)cc3)=N2)cc1 | 93.2* | nt | +
N#Cc1c(N)n(CCOC(=O)c2cccc([N+](=O)[O-])c2)c2nc3ccccc3nc12 | 45.5* | nt | +
COc1ccc(C(=O)Nc2ccc(Cl)cc2C(=O)NCc2ccco2)cc1 | 2.7 | nt | nt
O=C(CSc1nnc(COc2ccccc2)o1)N1CCN(c2ccccc2)CC1 | 2.2 | 2.2 | nt
CCCCc1cc(=O)oc2c(CN3CCCC3)c(O)c(Cl)cc12 | 124.0* | -9.0 | +
CCOC(=O)c1nn(-c2ccc(Cl)cc2)c2nc(-c3ccc(C)cc3)c(C#N)c(=O)n12 | 10.7 | nt | nt
CCOC(=O)c1c(N)n(CCCOC(=O)c2ccco2)c2nc3ccccc3nc12 | 33.5* | -1.6 | +
COc1ccc(-c2cc(C(F)(F)F)n3nc(C(=O)N(C)Cc4ccccc4)cc3n2)cc1OC | nt | nt | +
Cc1ccc2oc(=O)c3cnn(CC(=O)NC4CCN(Cc5ccccc5)CC4)c3c2c1 | -4.5 | -12.2 | nt
Cn1c(C(=O)O)c(CC(=O)Nc2ccc3c(c2)OCCO3)c2ccccc21 | 3.4 | -2.0 | nt
Nc1ccc(-c2nc3c(Cl)c(N)ccc3[nH]2)cc1 | 116.0* | -4.3 | +
COc1cc(-c2nc3ccccn3c2/N=C/c2cc(OC)c(OC)c(OC)c2)ccc1O | 43.6* | nt | +
COc1ccc(C(CCN2CCCC2)c2c(O)cc(OC)cc2OC)cc1 (stereo unspecified) | 5.6 | nt | nt
SMILES | RmlC RmlD mix | RT RNaseH block | RmlCD fluor art
c1ccc(-c2ccc(OCCOCCn3cncn3)cc2)cc1 | 7.6 | -6.9 | nt
O=C(Cc1cccs1)N1CCCC(c2nc3c(nnn3Cc3ccccc3Cl)c(=O)[nH]2)C1 (stereo unspecified) | 11.8 | -11.3 | nt
Fc1cccc(CSc2nc3ncccc3[nH]2)c1 | -3.0 | nt | nt
CCCc1cc(=O)oc2c(CN3CCN(C)CC3)c(O)c(Cl)cc12 | 71.3* | -8.3 | +
Cc1nc2cc(C(=O)N3CCC4(CC3)OCCO4)ccc2n1-c1cccc(F)c1 | -9.2 | -15.1 | nt
CS(=O)(=O)c1nncn1-c1ccccc1 | 1.8 | -10.8 | nt
Cc1ccc(C2=NC(C)(C)NC2=O)cc1 | -52.8 | nt | nt
CC(C)OC(=O)c1nn2c(C(F)(F)F)cc(-c3ccco3)nc2c1Cl | 16.6 | nt | nt
COc1ccc2oc(=O)c(C(=O)n3ccc(C)n3)cc2c1 | 110.9* | nt | +
O=c1cc(C(F)(F)F)c2sc(N3CCCCC3)nc2[nH]1 | 64.8* | 0.1 | +
CCOC(=O)c1nn(-c2ccc(Cl)cc2)c2nc(CC)c(C#N)c(=O)n12 | 84.9* | nt | +
COc1ccc(S(=O)(=O)NCCSc2ccc(Cl)cc2)cc1OC | 11.9 | nt | nt
Cc1cc(NC(=O)CN2C(=O)NC(C)(c3ccccc3)C2=O)no1 (stereo unspecified) | 1.4 | nt | nt
CC1CN(C(=O)c2cc3c(=O)n4ccccc4nc3s2)CC(C)O1 (stereo unspecified) | 52.7* | -19.8 | +
CN(C)CCNC(=O)c1cc2c(s1)-c1ccccc1OC2 | 160.6* | nt | +
COC(=O)c1oc2ccc(Br)cc2c1NC(=O)CN1CCN(C)CC1 | -11.4 | -4.3 | nt
Cc1ccc(NC(=O)CCn2cccc2)cc1 | 6.2 | nt | nt
CCN(CC)CCNC1=CC(=O)OC12CCCCC2 | -14.2 | nt | nt
CCCCOCCCn1c(-c2ccco2)nc2nc3ccccc3nc21 | 41.2* | 17.0 | +
CCSc1nc(N2CCOCC2)c2c(c1C#N)CC(C)(C)N(C)C2 | 5.7 | nt | nt
CN1C(=O)c2ccc(N(C)C)cc2C1=O | -2.6 | -14.7 | nt
Cc1ccc(S(=O)(=O)Cn2nnnc2CN(Cc2ccco2)CC2CCCO2)cc1 (stereo unspecified) | 12.5 | -0.1 | nt
Cc1cc(=O)oc2c(CN(CC(C)C)CC(C)C)c(O)ccc12 | 104.9* | nt | +
O=C(CN1CCc2ccccc21)Nc1ccc2c(c1)OCO2 | nt | 18.6 | nt
CC(=O)Nc1nc(C)nc(-c2ccccc2OC(C)=O)n1 | 0.8 | -12.2 | nt
Cc1ccc(N2C(=O)NC(=O)C3(Cc4ccccc4N4CCCC43)C2=O)cc1 (stereo unspecified) | -8.4 | 2.8 | nt
